A selection: hits, their analogues and other compounds. The true share with any hit is near 1.7%.
HEK293 tox = cytotoxic in the GLP-1 receptor inverse agonist counter-screen; HEK293 cAMP-luciferase reporter cells, luminescence, 24 h; Potency, µM (titrated, usually from 38.3 µM), for the others: top-dose activity change, negative = inhibition, most hits filed as inhibitors; 410,000 tested, 0.13% active;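 note: loss of luciferase light is scored as toxicity; % is set by controls: 0 for no effect and ±100 for the full control effect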
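A 23 nL compound transfer followed 12 hours of cell culture at 37 deg C; exposure then lasted 24 hr. Luciferase assay detection reagent was dispensed and plates read for luminescence after a 12 min room-temperature wait.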
GLP-1R inv ag = inverse agonists of human GLP-1 receptor; P43220; HEK293 GLP-1R CRE-luciferase, luminescence, 24 h; GLP-1R form is constitutively active; Potency, µM (top dose mostly 38.3 µM), for the others: at the top dose activity change, negative = inhibition, actives largely listed as inhibitors; 410,000 tested, 1.6% active; AID 624417; note: % is set by controls: 0 for no effect and ±100 for the full control effect; nearly all actives have a fitted effect of over 55% in size
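Inverse agonism was detected as reduced cAMP-driven luciferase luminescence after 24 h compound treatment. The cells were HEK293 clones expressing constitutively active human GLP-1R with the reporter. Reporter-only and GPR119 cell lines served as counterscreen controls.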
PTHR1 ag = agonists of human PTHR1 parathyroid hormone receptor; Q03431; HEK293 GP2 PTHR1 cells, GloSensor cAMP luminescence, 1 h; Potency, µM (top dose mostly 115 µM), for the others: top-dose activation, most hits filed as activators; 410,000 tested, 0.075% active; AID 743266; note: nearly all actives have a fitted effect of over 55% in size
Target sequence (Q03431 whole entry, looked up): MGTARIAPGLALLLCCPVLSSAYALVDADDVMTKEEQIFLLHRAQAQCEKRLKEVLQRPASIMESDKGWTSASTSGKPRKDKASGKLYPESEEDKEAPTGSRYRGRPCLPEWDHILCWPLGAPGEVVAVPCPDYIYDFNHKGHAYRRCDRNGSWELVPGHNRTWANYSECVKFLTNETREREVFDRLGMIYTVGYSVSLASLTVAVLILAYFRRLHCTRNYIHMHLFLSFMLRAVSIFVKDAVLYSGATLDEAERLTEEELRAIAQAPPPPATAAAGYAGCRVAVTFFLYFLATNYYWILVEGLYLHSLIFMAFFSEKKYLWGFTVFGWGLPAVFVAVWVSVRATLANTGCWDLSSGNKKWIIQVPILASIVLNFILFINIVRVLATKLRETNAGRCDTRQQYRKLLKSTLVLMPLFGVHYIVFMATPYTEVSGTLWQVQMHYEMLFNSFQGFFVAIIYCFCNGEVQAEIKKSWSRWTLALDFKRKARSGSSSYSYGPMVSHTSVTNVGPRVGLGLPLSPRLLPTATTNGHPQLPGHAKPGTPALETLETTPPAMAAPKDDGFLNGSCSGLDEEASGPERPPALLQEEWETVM
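HEK-293-derived GP2 cells expressing PTHR1 and a GloSensor cAMP reporter, 3,000/well, plated overnight, given luciferin plus IBMX (each 0.5 mM as added) for 1 h at 37 °C, then compound for 1 h at 37 °C. Luminescence was read after 15 min at room temperature.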
GLP-1R agonist = GLP-1 receptor (human) agonism | HEK293 GLP-1R CRE-luciferase, luminescence, 4-6 h; cells express a hypersensitive GLP-1R form | 380,000 tested, 0.007% active | Potency, µM (top dose mostly 45.6 µM), without a hit: at the top dose activation, usual class: activators | AID 624172 | P43220; note: % of control where 0% means no effect
Starred values were filed as active, the others as inactive; i = inactive; ? = inconclusive; / = no result given; [ ] = remark or other dose. Calls come from the whole dose curve; as a rule, active = well fitted curve in the direction sought with a large enough effect; inconclusive = small, poorly fitted or top-dose-only effect, or another doubt; inactive = no such curve, though single readings can be large; an effect the other way counts as inactive or inconclusive. Potency is the fitted concentration of half-maximal effect.

SMILES	HEK293 tox	GLP-1R inv ag	PTHR1 ag	GLP-1R agonist
Cc1cc(C(=O)CSc2nc(N)cc(N)n2)c(C)n1CCc1ccc(F)cc1	-24.9%	5.62µM*	-26.0%[57.5 µM]	2.4%
O=C(Nc1cccc(Cl)c1)c1ccc2c(c1)CCN2S(=O)(=O)c1ccccc1	-6.9%	2.51µM*	-16.8%	/
COC(=O)c1cn(C(=O)c2ccc(C)cc2C)c2ccccc12	-11.8%	5.01µM*	-33.8%	-0.4%
CN(C)CCCN(C(=O)c1ccc(S(=O)(=O)N2CCCCCC2)cc1)c1nc2cc3c(cc2s1)OCO3	-25.5%	10µM*	i	4.7%
COc1ccc2c(Cl)c(-c3nnc(SCC(N)=O)n3C)sc2c1	-24.8%	-8.1%	i	2.4%
Cc1ccc(-c2noc(CN(C(=O)CCCN3C(=O)c4ccccc4C3=O)C(C)C)n2)cc1	4.5%	?	-11.0%	-3.9%
CC1=C(C(=O)Nc2ccc(Cl)cc2)C(c2ccc(C(F)(F)F)cc2)n2nnnc2N1 (stereo not given)	-7.4%	?	-11.7%	-4.1%
COc1ccccc1N1CCN(CC(C)N(C(=O)C2CCCCC2)c2ccccn2)CC1 (stereo not given)	-3.1%	10µM*	-4.0%	2.9%
CCCN(CCC)Cc1c(C(=O)N/N=C/C(C)=C\c2ccco2)nnn1-c1nonc1N	-29.9%	3.55µM*	-11.6%	0.3%
COc1ccc(C(CNC(=O)c2oc3c(Cl)cccc3c2C)N2CCCC2)cc1 (stereo not given)	?	10µM*	-59.2%	23.1%
CN1CCN(NC(=O)c2cn(-c3ccccc3)nc2-c2cccc(Br)c2)CC1	?	3.16µM*	i	-1.2%
COc1cccc(NC(=O)Cn2c(=O)n(CCc3cccc(C)c3)c(=O)c3ccccc32)c1	-2.7%	-13.5%	i	-3.1%
CN(C)CC/C=C1/c2cc(F)ccc2Sc2ccc(Cl)cc21	?	10µM*	-3.2%	5.8%
COc1ccc(NC(=O)N2CCN(c3cccc(C(F)(F)F)c3)CC2)cc1	17.3%	-3.1%	?	-7.4%
Cc1ccc(-c2noc(-c3nnn(CC(=O)Nc4cc(C)cc(C)c4)c3N)n2)cc1	0.8%	2.5%	-10.6%	/
CC(C)(C)c1ccc(C(=O)Nc2nnc(SCC(=O)NCC3CCCO3)s2)cc1 (stereo not given)	-13.5%	?	-30.3%	-1.2%
COc1cccc(CNC(=O)c2oc3ccc4c(c3c2C)C(=O)CC(C)(C)O4)c1OC	-8.8%	14.1%	-25.5%	/
CN1CCN(c2ccc(NC(=O)CSc3nnnn3-c3ccccc3F)cc2)CC1	-8.6%	2.82µM*	i	-1.2%
Cc1cccc(C)c1OCC(=O)N/N=C/c1cccnc1	12.6µM*	-28.9%	-11.9%	9.8%
CCc1nc(NC(C)(C)C)c2cnn(-c3ccccc3)c2n1	-16.2%	2µM*	-31.4%	20.7%
COc1ccc(C(=O)Cn2c(=O)n3nc(CCn4nc(C)cc4C)nc3c3cc(OC)c(OC)cc32)cc1	-14.2%	-29.9%	?	/
COC(=O)c1scc(-c2ccc(C)cc2)c1S(=O)(=O)Nc1cc(Cl)ccc1C	-4.5%	?	-0.4%	/
CCOc1ccc(CCN2C(=S)N([C@@H](CC(C)C)CN3CCCC3CN3C(=S)NC[C@@H]3Cc3ccc(O)cc3)C[C@@H]2Cc2ccccc2)cc1 (stereo not given in full)	0.6%	11.2µM*	i	-0.6%
CN1CCN(C(=O)Cn2c(-c3cccs3)cc3ccccc32)CC1	-11.7%	-6.7%	19.9%	/
CC1(CC(=O)N/N=C/c2ccc(OCc3ccc(Cl)cc3Cl)cc2)OCCCO1	-22.2%	8.91µM*	-7.3%[57.5 µM]	4.5%
SMILES	HEK293 tox	GLP-1R inv ag	PTHR1 ag	GLP-1R agonist
COc1ccccc1C(=O)Nc1ccc2c(c1)nc(CCNC(=O)c1ccccc1)n2C	10µM*	?	-12.9%	17.4%
COC(=O)c1sccc1S(=O)(=O)N1CCN(c2cc(Cl)ccc2C)CC1	-12.5%	?	-10.5%	/
CCC(C)(C)n1nnnc1CN1CCN(C(c2ccccc2)c2ccccc2)CC1	-11.7%	10µM*	-9.4%	-4.9%
COc1ccccc1C(=O)NC(=O)COC(=O)Cc1ccc(F)cc1	-1.2%	3.0%	?	-9.1%
COc1ccc(/C=C2\OC(=O)c3c(OC)cccc32)cc1OC	389.3%	208.2%	-15.2%[57.5 µM]	5.01µM*
CCOc1ccc(OCC(O)CN2CCc3ccccc3C2)cc1 (stereo not given)	4.2%	?	i	-7.9%
CN(C)CCCN(C(=O)c1ccc(S(=O)(=O)N(C)Cc2ccccc2)cc1)c1nc2cc3c(cc2s1)OCO3	?	7.08µM*	i	0.0%
O=C(Nc1cccc(C(F)(F)F)c1)c1ccc2snnc2c1	-10.1%	7.0%	i	-6.5%
CCN(c1ccccc1)S(=O)(=O)c1ccc(C(=O)N(CCCN(C)C)c2nc3cc4c(cc3s2)OCO4)cc1	?	3.55µM*	-2.4%	9.3%
CCOc1ccccc1CNC(=O)c1cccc(NC(=O)c2nsc3ccccc23)c1	-0.1%	?	-72.1%	/
OC(CNc1ccnc2cc(Cl)ccc12)CNC1CCCCC1 (stereo not given)	5.01µM*	?	i	-11.9%
CCc1cccc(NC(=O)c2ccc3c(c2)c(C)c(C)n3Cc2ccc(F)cc2)c1	-18.7%	10µM*	i	/
CCOC(=O)O[C@]1(C(=O)COC(=O)CC)CC[C@@H]2[C@@H]3CCC4=CC(=O)C=C[C@@]4(C)[C@H]3[C@H](O)C[C@]21C	/	/	/	-0.3%[19.8 µM]
CCn1c(=N)n(CC(=O)c2ccc(Cl)c(Cl)c2)c2ccccc21	-26.1%	?	i	15.1%
Cc1nc(N2CCN(C(=O)c3ccco3)CC2)c(C#N)c2c1CCCC2	3.5%	1.3%	-41.3%	-3.9%
CCOC(=O)c1ccccc1NS(=O)(=O)c1c(-c2ccc(C)cc2)csc1C(=O)OC	17.3%	?	-32.3%	/
COc1ccccc1NS(=O)(=O)c1cc(NC(=O)CCC(=O)c2cccs2)ccc1Cl	4.3%	?	-35.0%	8.1%
Cc1cc(=O)[nH]c(SCC(=O)N2CCN(C(c3ccccc3)c3ccccc3)CC2)n1	13.3%	5.62µM*	i	-0.4%
CN(C)S(=O)(=O)c1ccc(Cl)c(NC(=O)CN2CCCCCC2)c1	15.7%	?	-2.9%	22.8%
Cc1cccc(CN2CCC(C(=O)Nc3cccc(-c4cccc(F)c4)c3)CC2)n1	?	10µM*	-12.8%	7.2%
CCCCCC[n+]1c(-c2ccccc2)csc1Nc1ccccc1	0.0%	2.24µM*	-31.7%	0.3%
O=C1NC[C@H](c2ccccc2)OC(=O)[C@@H](Cc2ccc(F)cc2)C/C=C\C[C@H]1CC(=O)N(CCO)Cc1ccccc1	3.2%	-4.1%	-41.3%	-11.3%
O=C(CN1C2CCCC1CC(NC(=O)C1CCCCC1)C2)Nc1ccccc1C(F)(F)F (stereo not given)	7.9%	?	-34.7%	10.7%
CCn1c2ccccc2c2cc(NC(=O)CN3CCCC3)ccc21	-20.4%	?	-16.2%	7.2%
COc1cc(C(=O)N2CCc3ccccc32)cc(OC)c1OC	-3.7%	-27.0%	i	-3.8%
CCN(C(=O)c1ccccc1F)c1nc(-c2ccc(OC)cc2)cs1	-6.2%	?	-30.2%	-1.1%
COc1cccc(Cn2c(SCC(=O)N(C)c3ccccc3)nc3ccccc32)c1	-3.7%	?	-34.6%	/
